# PubChem BioAssay (EPA / NIEHS)
# The source made the active and inactive calls. Rule for the calls: active = hit-call score of the fitted dose curve at least 0.9, where 1 is the maximum; inactive = score below 0.9.
# Tests used:
# [1] = ATG_CRE_CIS: Attagene CIS-FACTORIAL HepG2 Assay for human cAMP Responsive Element (CRE) binding protein 3 (AID 2282926); details: HepG2 CRE cis-reporter, Attagene multiplexed mRNA; actives raise or lower the signal
# Outline: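 Cells carrying cis-regulated reporter constructs respond through their own endogenous factors. After 24 h treatment, RNA is reverse-transcribed, amplified, labelled and sized by capillary electrophoresis; up- and down-regulation are both scored against vehicle.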
# [2] = target: CCAAT/enhancer-binding protein beta (Homo sapiens) (UniProt P17676); assay: ATG_C_EBP_CIS: Attagene CIS-FACTORIAL HepG2 Assay for human CCAAT/Enhancer Binding Protein (C/EBP) beta (AID 2282927); details: HepG2 Attagene cis-factorial transcription factor reporter; actives raise or lower the signal
# Outline: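 Endogenous C/EBPb-driven reporter transcripts measured in transfected human HepG2 cells at 24 h via RT-PCR and capillary electrophoresis of labelled fragments. Activity fitted in both directions relative to DMSO baseline.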
# [3] = ATG_CMV_CIS: Attagene CIS-FACTORIAL HepG2 Assay for human CMV (Internal Marker) (AID 2282928); details: HepG2 CMV promoter reporter, transcription factor profiling; actives raise or lower the signal;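 note: endpoint acts as a background internal control marker rather than a target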
# Outline: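 24 h chemical treatment, HepG2 with transient multi-reporter transfection; RNA → oligo(dT) RT → PCR → 6-FAM extension → HpaI digest → CE fluorescence. Bidirectional fit, DMSO negative control.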
# [4] = target: Aryl hydrocarbon receptor (Homo sapiens) (UniProt P35869); assay: ATG_Ahr_CIS: Attagene CIS-FACTORIAL HepG2 Assay for human Aryl Hydrocarbon Receptor (Ahr) (AID 2282930); details: HepG2 AhR cis-factorial reporter transcription; actives raise or lower the signal
# Outline: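 Reporter mRNA levels, quantified by RT-PCR and fluorescent capillary electrophoresis, reflect endogenous AhR transcriptional activity in HepG2 cells carrying transfected cis-promoter reporter constructs. Readout at 24 h post-dose; gain or loss fitted against DMSO baseline.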
# [5] = ATG_AP_2_CIS: Attagene CIS-FACTORIAL HepG2 Assay for human Activator Protein 2 (AP-2) (AID 2282932); details: HepG2 AP-2 cis-reporter, Attagene transcription factor profiling; actives raise or lower the signal
# Outline: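 Transiently transfected HepG2 cells are exposed to chemical for 24 h. Reporter transcripts are then measured as fluorescence following RT-PCR and capillary separation, and gain- or loss-of-signal is fitted relative to DMSO.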
# [6] = target: Retinoic acid receptor alpha (Homo sapiens) (UniProt P10276); assay: ATG_DR5_RAR_CIS: Attagene CIS-FACTORIAL HepG2 Assay for human Retinoic Acid Receptor Alpha (RARE), DR5 submotif (AID 2282934); details: HepG2 Attagene cis-factorial RARE DR5 reporter, mRNA; actives raise or lower the signal;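 for AC50: reporter responds to endogenous RAR alpha beta and gamma in HepG2 not RARA alone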
# Outline: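 Reporter transcripts from a DR5-regulated unit, measured via RT-PCR plus capillary electrophoresis, reflect endogenous RAR activity in transiently transfected human HepG2 liver cells. Exposure lasted 24 h; gain or loss of signal scored against DMSO.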
# [7] = target: Transcription factor E2F1 (Homo sapiens) (UniProt Q01094); assay: ATG_E2F_CIS: Attagene CIS-FACTORIAL HepG2 Assay for human E2F Transcription Factor 1 (AID 2282935); details: HepG2 Attagene cis-reporter, E2F reporter RNA transcripts; actives raise or lower the signal
# Outline: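 Fluorescent RT-PCR products, digested with HpaI for 2 h at 37 C, are separated by capillary electrophoresis. Source RNA comes from transfected HepG2 cultures treated for 24 h.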
# [8] = ATG_E_Box_CIS: Attagene CIS-FACTORIAL HepG2 Assay for human Enhancer Box (E-box) (AID 2282936); details: HepG2 E-box cis-reporter transcription, actives raise or lower the signal
# Outline: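 Fluorescent reporter fragments separated by capillary electrophoresis gave the signal; mRNA came from HepG2 cells transfected with cis-element reporters and treated 24 h. Curves fitted bidirectionally relative to DMSO controls.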
# [9] = ATG_M_61_CIS: Attagene CIS-FACTORIAL HepG2 Assay for M61 Transcription Factor (Internal Marker) (AID 2282937); details: HepG2 Attagene CIS-FACTORIAL M61 internal marker reporter; actives raise or lower the signal
# Outline: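 Background-control endpoint: HepG2 cells with cis-regulated reporter constructs, 24 h exposure, reporter mRNA detected via fluorescent primer extension and capillary electrophoresis; values from bidirectional fitting with DMSO baseline.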
# [10] = ATG_EGR_CIS: Attagene CIS-FACTORIAL HepG2 Assay for human Early Growth Response 1 (EGR1) (AID 2282938); details: HepG2 Attagene CIS-FACTORIAL EGR reporter mRNA; actives raise or lower the signal
# Outline: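 Endpoint derived by bidirectional fitting versus DMSO vehicle. Method: cis-promoter reporter units transfected into HepG2, 24 h dosing, RNA isolation, RT-PCR with 6-FAM primer extension and HpaI digestion, then capillary electrophoresis fluorescence detection.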
# [11] = ATG_DR4_LXR_CIS: Attagene CIS-FACTORIAL HepG2 Assay for human Liver X Receptor (LXR), DR4 submotif (AID 2282929); details: HepG2 Attagene DR4 cis-reporter, mRNA transcription; actives raise or lower the signal
# Outline: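 DR4 cis-reporter in HepG2, 24 h exposure. Detection: RT-PCR, 6-FAM labelling, CE fragment analysis. Endpoint fitted bidirectionally, DMSO = baseline.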
# [12] = ATG_BRE_CIS: Attagene CIS-FACTORIAL HepG2 Assay for human Bone Morphogenetic Protein (BMP) Response Element (BRE) (AID 2282933); details: HepG2 BMP response element reporter, Attagene transcription factor profiling; actives raise or lower the signal
# Outline: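 Transient MRTU transfection of human HepG2 liver cells; 24 h compound treatment; total RNA isolated, reverse-transcribed, PCR-amplified, 6-FAM labelled, HpaI-cut, capillary electrophoresis. DMSO = negative control/baseline, bidirectional fit.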
# [13] = ATG_AP_1_CIS: Attagene CIS-FACTORIAL HepG2 Assay for human Activator Protein 1 (AP-1) (AID 2282931); details: HepG2 Attagene cis-factorial AP-1 reporter mRNA; actives raise or lower the signal
# Outline: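 Cis-regulated reporter units transiently expressed in HepG2 report endogenous transcription-factor activity. Signal: reporter mRNA at 24 h, via RT-PCR and fluorescent capillary electrophoresis. Endpoint derived by bidirectional fitting, DMSO as negative control.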
# Sequence of CCAAT/enhancer-binding protein beta (Homo sapiens) (P17676 whole entry, looked up, the tested form may be a part): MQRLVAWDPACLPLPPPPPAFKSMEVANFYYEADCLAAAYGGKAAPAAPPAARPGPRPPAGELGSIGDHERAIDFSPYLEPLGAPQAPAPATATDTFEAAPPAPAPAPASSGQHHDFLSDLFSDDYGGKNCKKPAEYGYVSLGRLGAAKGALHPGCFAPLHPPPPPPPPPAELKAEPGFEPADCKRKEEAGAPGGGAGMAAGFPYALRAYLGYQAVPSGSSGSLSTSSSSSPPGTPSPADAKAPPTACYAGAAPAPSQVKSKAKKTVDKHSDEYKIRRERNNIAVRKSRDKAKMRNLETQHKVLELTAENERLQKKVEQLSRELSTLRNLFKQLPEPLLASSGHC
# Sequence of Aryl hydrocarbon receptor (Homo sapiens) (P35869 whole entry, looked up): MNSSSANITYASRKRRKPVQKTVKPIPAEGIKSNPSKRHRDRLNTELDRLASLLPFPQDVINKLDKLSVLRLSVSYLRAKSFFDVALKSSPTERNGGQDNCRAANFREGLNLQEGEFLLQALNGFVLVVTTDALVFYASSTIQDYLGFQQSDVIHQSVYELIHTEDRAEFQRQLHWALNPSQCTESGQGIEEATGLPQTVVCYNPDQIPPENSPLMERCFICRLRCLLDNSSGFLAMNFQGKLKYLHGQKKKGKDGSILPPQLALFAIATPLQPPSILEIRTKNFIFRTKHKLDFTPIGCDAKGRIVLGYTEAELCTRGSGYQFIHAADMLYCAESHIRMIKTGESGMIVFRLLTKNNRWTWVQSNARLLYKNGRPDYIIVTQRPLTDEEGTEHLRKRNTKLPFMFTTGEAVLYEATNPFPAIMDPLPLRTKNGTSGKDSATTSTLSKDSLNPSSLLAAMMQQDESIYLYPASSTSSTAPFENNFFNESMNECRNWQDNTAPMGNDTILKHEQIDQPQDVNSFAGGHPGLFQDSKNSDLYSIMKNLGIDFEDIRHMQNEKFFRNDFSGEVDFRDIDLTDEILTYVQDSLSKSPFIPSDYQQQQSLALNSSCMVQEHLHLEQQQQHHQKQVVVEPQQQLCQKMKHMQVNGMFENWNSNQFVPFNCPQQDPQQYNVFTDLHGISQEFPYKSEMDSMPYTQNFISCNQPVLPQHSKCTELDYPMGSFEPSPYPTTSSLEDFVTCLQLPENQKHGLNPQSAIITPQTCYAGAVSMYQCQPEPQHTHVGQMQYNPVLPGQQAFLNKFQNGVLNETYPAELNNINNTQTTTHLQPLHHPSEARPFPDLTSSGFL
# Sequence of Transcription factor E2F1 (Homo sapiens) (Q01094 whole entry, looked up): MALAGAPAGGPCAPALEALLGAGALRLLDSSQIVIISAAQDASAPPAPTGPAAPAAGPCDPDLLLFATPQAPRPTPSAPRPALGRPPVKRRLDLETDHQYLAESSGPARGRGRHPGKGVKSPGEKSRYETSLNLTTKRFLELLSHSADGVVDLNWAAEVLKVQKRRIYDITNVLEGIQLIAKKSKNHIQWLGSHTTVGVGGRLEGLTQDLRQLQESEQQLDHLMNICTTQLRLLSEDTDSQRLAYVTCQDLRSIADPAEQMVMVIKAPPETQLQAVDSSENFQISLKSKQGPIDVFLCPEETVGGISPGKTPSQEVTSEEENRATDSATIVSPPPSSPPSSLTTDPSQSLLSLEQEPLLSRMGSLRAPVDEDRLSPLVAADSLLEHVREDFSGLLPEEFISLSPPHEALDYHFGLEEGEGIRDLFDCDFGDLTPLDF
# Sequence of Retinoic acid receptor alpha (Homo sapiens) (P10276 whole entry, looked up): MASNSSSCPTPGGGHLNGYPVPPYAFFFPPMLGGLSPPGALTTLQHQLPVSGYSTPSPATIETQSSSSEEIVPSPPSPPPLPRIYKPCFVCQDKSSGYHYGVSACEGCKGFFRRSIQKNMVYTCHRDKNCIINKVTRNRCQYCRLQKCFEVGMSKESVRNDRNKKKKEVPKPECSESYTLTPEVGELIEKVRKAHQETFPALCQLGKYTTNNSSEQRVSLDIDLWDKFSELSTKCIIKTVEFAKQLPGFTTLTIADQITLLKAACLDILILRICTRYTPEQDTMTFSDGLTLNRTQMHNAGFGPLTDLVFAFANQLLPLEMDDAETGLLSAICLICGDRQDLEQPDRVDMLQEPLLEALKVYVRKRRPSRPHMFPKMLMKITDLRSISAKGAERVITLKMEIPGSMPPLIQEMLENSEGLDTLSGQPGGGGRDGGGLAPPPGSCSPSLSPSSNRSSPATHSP
smiles,measurement,setting,value
C[C@]12CC[C@@H](O)C[C@@H]1CC[C@@H]1[C@@H]2CC[C@]2(C)C(=O)CC[C@@H]12,outcome,[1],inactive
same,outcome,[2],inactive
same,outcome,[3],inactive
same,outcome,[4],inactive
same,outcome,[5],inactive
same,outcome,[6],inactive
same,outcome,[7],inactive
same,outcome,[8],inactive
same,outcome,[9],inactive
same,outcome,[10],inactive
Cc1c([N+](=O)[O-])c(C)c([N+](=O)[O-])c(C(C)(C)C)c1[N+](=O)[O-],outcome,[1],inactive
same,outcome,[2],inactive
same,AC50,[11],60.7 µM (active)
same,outcome,[4],inactive
same,outcome,[5],inactive
same,outcome,[12],inactive
same,AC50,[6],3.83 µM (active)
same,outcome,[7],inactive
same,outcome,[8],inactive
same,outcome,[9],inactive
same,outcome,[10],inactive
CCOC(=O)Cc1ccccc1,outcome,[1],inactive
same,outcome,[2],inactive
same,outcome,[11],inactive
same,outcome,[4],inactive
same,outcome,[5],inactive
same,outcome,[12],inactive
same,outcome,[6],inactive
same,outcome,[7],inactive
same,outcome,[10],inactive
CN(C1CCCCC1)C1CCCCC1,outcome,[1],inactive
same,outcome,[2],inactive
same,outcome,[11],inactive
same,outcome,[4],inactive
same,outcome,[13],inactive
same,outcome,[5],inactive
same,outcome,[12],inactive
same,outcome,[7],inactive
same,outcome,[8],inactive
same,outcome,[9],inactive
same,outcome,[10],inactive
O=[N+]([O-])c1cccc2ccccc12,outcome,[1],inactive
same,outcome,[2],inactive
same,outcome,[11],inactive
same,AC50,[4],51.4 µM (active)
same,outcome,[13],inactive
same,outcome,[5],inactive
same,outcome,[12],inactive
same,outcome,[6],inactive
same,outcome,[7],inactive
same,outcome,[9],inactive
same,outcome,[10],inactive
CCC[CH2][Sn]([CH2]CCC)([CH2]CCC)[CH2]CCC,outcome,[1],inactive
same,AC50,[2],5.44 µM (active)
same,outcome,[4],inactive
same,AC50,[13],7.55 µM (active)
same,AC50,[5],19.1 µM (active)
same,AC50,[12],5.89 µM (active)
same,AC50,[6],0.283 µM (active)
same,outcome,[7],inactive
same,AC50,[8],14 µM (active)
same,outcome,[9],inactive
same,AC50,[10],5.14 µM (active)
CC(C)(c1ccccc1)c1cc(-n2nc3ccccc3n2)c(O)c(C(C)(C)c2ccccc2)c1,outcome,[1],inactive
same,outcome,[2],inactive
same,outcome,[11],inactive
same,outcome,[4],inactive
same,outcome,[5],inactive
same,outcome,[12],inactive
same,outcome,[6],inactive
same,outcome,[7],inactive
same,outcome,[8],inactive
same,outcome,[9],inactive
same,outcome,[10],inactive
CCCCOC(C)=O,outcome,[1],inactive
same,outcome,[2],inactive
same,outcome,[11],inactive
same,outcome,[4],inactive
same,outcome,[13],inactive
same,outcome,[5],inactive
same,outcome,[12],inactive
same,outcome,[6],inactive
same,outcome,[7],inactive
same,outcome,[8],inactive
same,outcome,[9],inactive
same,outcome,[10],inactive
OC(Cc1ccccc1Cl)(Cn1[nH]cnc1=S)C1(Cl)CC1 (stereo not drawn),outcome,[1],inactive
same,outcome,[2],inactive
same,outcome,[11],inactive
same,outcome,[4],inactive
same,outcome,[5],inactive
same,outcome,[12],inactive
same,outcome,[7],inactive
same,outcome,[8],inactive
same,outcome,[9],inactive
same,outcome,[10],inactive
ClCCN1CCOCC1,outcome,[1],inactive
same,outcome,[2],inactive
same,outcome,[11],inactive
same,outcome,[4],inactive
same,outcome,[5],inactive
same,outcome,[12],inactive
same,outcome,[6],inactive
same,outcome,[7],inactive
same,outcome,[9],inactive
same,outcome,[10],inactive
N#CS,outcome,[1],inactive
same,outcome,[2],inactive
same,outcome,[11],inactive
same,outcome,[4],inactive
same,outcome,[13],inactive
same,outcome,[5],inactive
same,outcome,[12],inactive
same,outcome,[7],inactive
same,outcome,[8],inactive
same,outcome,[9],inactive
same,outcome,[10],inactive
C=CC(=O)[O][Sn]([CH2]CCC)([CH2]CCC)[CH2]CCC,AC50,[1],0.412 µM (active)
same,outcome,[2],inactive
same,AC50,[11],0.607 µM (active)
same,AC50,[4],0.704 µM (active)
same,AC50,[13],0.128 µM (active)
same,outcome,[5],inactive
same,AC50,[12],0.217 µM (active)
same,outcome,[7],inactive
same,AC50,[8],0.551 µM (active)
same,outcome,[9],inactive
same,AC50,[10],0.412 µM (active)
